The target of assay [1] is T1, Aspartate--tRNA(Asp/Asn) ligase (Mycobacterium tuberculosis (strain ATCC 25618 / H37Rv)) (UniProt P9WFW3). Also: in the data most compounds retested in dose-response had high values.
T1 sequence (whole entry): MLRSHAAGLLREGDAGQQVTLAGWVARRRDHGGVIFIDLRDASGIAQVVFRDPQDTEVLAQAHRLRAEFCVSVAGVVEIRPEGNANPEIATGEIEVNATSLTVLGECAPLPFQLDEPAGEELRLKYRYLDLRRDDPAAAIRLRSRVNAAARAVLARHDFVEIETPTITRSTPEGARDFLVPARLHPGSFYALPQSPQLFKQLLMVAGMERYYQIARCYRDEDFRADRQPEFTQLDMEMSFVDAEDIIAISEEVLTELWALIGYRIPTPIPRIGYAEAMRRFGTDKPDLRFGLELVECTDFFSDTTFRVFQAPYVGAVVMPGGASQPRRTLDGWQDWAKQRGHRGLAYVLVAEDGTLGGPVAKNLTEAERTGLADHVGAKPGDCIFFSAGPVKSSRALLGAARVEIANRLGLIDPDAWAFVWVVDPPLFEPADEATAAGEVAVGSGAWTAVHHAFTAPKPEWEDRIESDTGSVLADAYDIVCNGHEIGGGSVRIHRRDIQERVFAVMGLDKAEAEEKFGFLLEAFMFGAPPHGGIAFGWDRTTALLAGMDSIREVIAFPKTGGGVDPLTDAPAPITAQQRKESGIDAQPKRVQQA
As to the kind of experiment: Assay for Asp RNA synthetase-1 from Mycobacterium tuberculosis. Also on record: scale not given: direction of the effect not stated beside the values. The class given is functional. The following applies: 30 µM.

Assay [2] deals with Shiga toxin 2 (Escherichia coli O157:H7) (UniProt P09385+P09386). As to the kind of experiment: E. coli 0.157:H7 Shiga Toxin SOP - stx2 screening assay. The class given is functional. Further details: scale not given: direction of the effect not stated beside the values. The following applies: 30 µM.

With `Cc1ccc(-c2nc(CCNC(=O)NC3CCN(C)CC3)co2)cc1`, the Percent Effect was -3.19% in assay [1] and 3.52% in assay [2].

For the compound `CCN1CCN(CC(C)(O)c2cccc(C(F)(F)F)c2)CC1` (configuration not stated), the Percent Effect stood at 3.38% in assay [1] and 6.41% in assay [2].

For the compound `COc1ncccc1NC(=O)C1CC(=O)N(Cc2ccccn2)C1` (configuration not stated), the Percent Effect is 1.2% in assay [1] and -0.103% in assay [2].

For `COc1cc(C(=O)N2CCCS2(=O)=O)ccc1C`, the Percent Effect was -7.63% in assay [1] and -10.8% in assay [2].

Take `COCCO[C@@H]1CCN(C(=O)c2ccc(C)o2)[C@@H]1Cc1cnn(C)c1`: the Percent Effect in assay [1] stood at 2.6%; in assay [2] it was 2.85%.

Regarding `CC(C)n1ncc2c1NC(=O)CC21C(=O)Nc2c(Cl)cc(Cl)cc21` (configuration not stated), the figures for the Percent Effect in assay [1] and in assay [2] were 0.842% and 1.79%, respectively.

Turning to `O=C(Nc1ccccc1F)N1CCN(Cc2noc(C3CC3)n2)CC1`, the figures for the Percent Effect in assay [1] and in assay [2] were 1.99% and -11.6%, respectively.

For the compound `CCOc1ncccc1NC(=O)NC1CCN(S(C)(=O)=O)CC1`, the Percent Effect was 5.32% in assay [1] and -16.8% in assay [2].

`COCCc1noc(CN(C)C(=O)c2cccc(N3CCCC3=O)c2)n1`: the values for the Percent Effect in assay [1] and in assay [2] were 3.06% and 3.89%, respectively.

On to `Cc1nnc(NC(=O)CN2CCCC(Cn3cncn3)C2)s1` (configuration not stated), for which the Percent Effect in assay [1] is 2.66%; in assay [2], -3.39%.

`CCc1nc(CN2CCN(C(=O)C3CCCCC3)CC2)cs1`: the Percent Effect is -0.656% in assay [1] and 1.6% in assay [2].

With `O=C1c2cnc(N3CCOCC3)nc2CN1c1ccc2c(c1)OCO2`, the Percent Effect in assay [1] was 7.52%; in assay [2], -25.1%.

Turning to `Cc1ccc(NC2CCN(C(=O)c3c(C)noc3C)CC2)nn1`, the Percent Effect in assay [1] is -3.12%; in assay [2], 7.22%.

Regarding `O=C(CCc1ccccn1)N1CCN(C(=O)CC2CCCCC2)CC1`, the Percent Effect is -2.28% in assay [1] and 3.5% in assay [2].

Regarding `COCCN1CCCN(C(=O)NC(C)Cn2ccnc2)CC1` (configuration not stated), the Percent Effect was -1.32% in assay [1] and -14.7% in assay [2].

Consider `CCCN(C(=O)COC)c1nc2c(s1)CCc1c-2cnn1C`, for which the Percent Effect in assay [1] is -1.78%; in assay [2] it was -37.9%.

On to `Cc1cc(C2CCCN(CCCNS(C)(=O)=O)C2)n[nH]1` (configuration not stated), for which the Percent Effect was -3.97% in assay [1] and 8.81% in assay [2].

As for `CC1(C)OCC(CNC(=O)c2cnn(-c3cc(Cl)ccc3Cl)c2N)O1` (configuration not stated), the Percent Effect is -2.66% in assay [1] and 17.5% in assay [2].

Turning to `Cc1nn(C)c(C)c1C1CCCN1Cc1nc(C2CC2)no1` (configuration not stated), the Percent Effect was -10.2% in assay [1] and -15.8% in assay [2].

Consider `Cc1nn(C)c(C)c1C1CCCN1C(=O)c1cnc2n[nH]c(C)c2c1` (configuration not stated), for which the Percent Effect is -5.16% in assay [1] and -21.8% in assay [2].

As to `Cc1ncsc1C(=O)N(Cc1cccnc1)C1CC1`, the Percent Effect in assay [1] was -0.522%; in assay [2], 5.93%.

`COCCCn1c(CN2CCCC(O)C2)cnc1S(=O)(=O)C1CCCC1` (configuration not stated): the Percent Effect in assay [1] is 4.61%; in assay [2] it was -11.3%.

For the compound `O=C(NCC1CC1)C1CN(C(=O)c2ccncc2)CC12CCOCC2` (configuration not stated), the Percent Effect in assay [1] is 3.22%; in assay [2] it was -21.5%.

For `FC(F)(F)c1nc(NC2CCCC2)c2ccccc2n1`, the Percent Effect was 0.562% in assay [1] and -0.0663% in assay [2].

Regarding `Cc1cc(CN2CCC(CNC(=O)c3nccc4ccccc34)C2)[nH]n1` (configuration not stated), the results for the Percent Effect in assay [1] and in assay [2] were 8.37% and -22.4%, respectively.

Consider `O=C(C1=CCCC1)N1CCO[C@H]2[C@@H](Oc3ccccn3)CC[C@@H]21`, for which the Percent Effect was 0.28% in assay [1] and -1.55% in assay [2].

For `CN(Cc1cccs1)C(=O)CN1CCCC1Cn1cncn1` (configuration not stated), the Percent Effect in assay [1] is 5.56%; in assay [2], -62.3%.

Take `Cc1ccc(CNCCOc2ccc(S(C)(=O)=O)cc2)cc1`: the results for the Percent Effect in assay [1] and in assay [2] were 1.28% and -76.7%, respectively.

As to `COc1cccc(S(=O)(=O)NC2CNC(=O)C2)c1` (configuration not stated), the Percent Effect was -3.48% in assay [1] and 3.09% in assay [2].

As for `Cc1nn(C)c(C)c1C1CCCN1C(=O)c1ccc(CN(C)C)cc1` (configuration not stated), the Percent Effect in assay [1] was -2.88%; in assay [2], -14%.

In the case of `COc1ccc(NC(C)=O)c(N2CCN(C(C)=O)CC2)n1`, the Percent Effect in assay [1] is 2.32%; in assay [2], -15.1%.

On to `CCS(=O)(=O)c1ccccc1N1CCC(NC(=O)NC2CCCC2)CC1`, for which the Percent Effect in assay [1] is -3%; in assay [2] it was 7.11%.

Consider `CNc1snc(C)c1C(=O)N1CCCC(n2nc(C)cc2C)C1` (configuration not stated), for which the Percent Effect in assay [1] is -8.77%; in assay [2], -3.59%.

For the compound `CC(c1ccc(F)c(F)c1)N1CCN(Cc2nccn2C)CC1` (configuration not stated), the Percent Effect in assay [1] is -2.85%; in assay [2] it was -13.2%.

On to `O=C(c1cc(C2CC2)on1)N1CCCC(n2cncn2)C1` (configuration not stated), for which the Percent Effect in assay [1] is -0.789%; in assay [2], -16.7%.

`O=C1CCSCC(C(=O)N2CCN(C3CCCCC3)CC2)N1` (configuration not stated): the Percent Effect is -4.14% in assay [1] and -2.45% in assay [2].

Consider `O=C(c1ccno1)N1CC[C@@H]2O[C@@H](COCCN3CCCC3)CC[C@@H]21`, for which the Percent Effect is -0.779% in assay [1] and -4.5% in assay [2].

As to `CC(NC(=O)N(C)Cc1ccncc1)c1nncn1C` (configuration not stated), the figures for the Percent Effect in assay [1] and in assay [2] were -5.91% and -0.749%, respectively.

In the case of `Cn1cc(CN2C[C@@H]3CN(Cc4ccoc4)CCO[C@@H]3C2)cn1`, the values for the Percent Effect in assay [1] and in assay [2] were 3.69% and -1.85%, respectively.

Regarding `COc1cc(NC(=O)Cn2ccc3sc(C)cc3c2=O)cc(OC)c1`, the Percent Effect in assay [1] was -2.26%; in assay [2], 0.557%.

For the compound `Cc1cnn(CC(C)NCc2csc(-c3ccco3)n2)c1` (configuration not stated), the Percent Effect turned out to be 2.75% in assay [1] and 1.53% in assay [2].

Consider `CC(C)c1noc(C(C)N2CCN(CCN3CCCC3=O)CC2)n1` (configuration not stated), for which the values for the Percent Effect in assay [1] and in assay [2] were 1.45% and 17.6%, respectively.

As for `O=C(NCC(O)c1ccccc1Cl)c1cccc(-n2cnnn2)c1` (configuration not stated), the Percent Effect in assay [1] was 7.85%; in assay [2] it was 2.65%.

For `CCN1CCn2c(C)cnc2C12CCN(C(=O)CC(C)C)CC2`, the figures for the Percent Effect in assay [1] and in assay [2] were 1.31% and -0.923%, respectively.

On to `COCCOc1cccc(C(=O)N2CCCC(n3ccnc3C)C2)c1` (configuration not stated), for which the Percent Effect in assay [1] was -2.52%; in assay [2], -16%.

As for `O=c1n(CCSCc2ccccc2F)nc2ccccn12`, the Percent Effect in assay [1] is 0.461%; in assay [2] it was 20.1%.

The values are drawn from ChEMBL document CHEMBL3988442, “University of Dundee, Small-Polar-MMV Screening Library” (2021).
